# Compound activity as filed in PubChem.
# DT40 TDP1 no CPT – qHTS for Inhibitors of human tyrosyl-DNA phosphodiesterase 1 (TDP1): qHTS in cells in absence of CPT | DT40 Tdp1-/- hTDP1 cells, no CPT, ATP luminescence, 48 h | Potency, µM (titrated, usually from 46.2 µM), without a hit: top-dose activity change, negative = growth inhibition, hits mostly inhibitors | hit rate 15% among 420,000; also: potency is read from the fitted curve at half-maximal effect; % is scaled to controls: 0 for no effect and ±100 for the full control effect; nearly all actives have a fitted effect of over 55% in size
#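 Camptothecin absent (DMSO only). Human TDP1-complemented DT40 knockout cells, 400 cells/well, 37 °C for minimum 48 hr; ATP measured via CellTiter-Glo, 30 min dark incubation, luminescence.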
# TGFb SMAD3 inh – qHTS for Inhibitors of TGF-b. hit rate 1.2% among 410,000. Potency, µM (titrated, usually from 46.1 µM), without a hit: at the highest dose activity, negative = inhibition, usual class: inhibitors. AID 588855, 2011. HepG2 CAGA-GFP TGF-b/SMAD3 reporter, GFP fluorescence, 18 h; TGF-beta stimulated, 500 pg/mL final; also: potency is read from the fitted curve at half-maximal effect; % is scaled to controls: 0 for no effect and ±100 for the full control effect; nearly all actives have a fitted effect of over 65% in size
#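 HEPG2 CAGA-GFP reporter cells (1000/well, DMEM with 1% FBS) received compounds, then recombinant TGF-beta at 500 pg/mL final for 18 hours at 37 degrees C. Per-cell GFP summed per well was normalised to unstimulated and stimulated DMSO controls before curve fitting.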
# HepG2 tox – qHTS for Inhibitors of TGF-b: Cytotox Counterscreen. HepG2 CAGA-GFP viability, ATP luminescence, 18 h. Potency, µM (doses to about 46.1 µM), for inactives: at the highest dose activity change, negative = cytotoxicity, most hits filed as cytotoxic. hit rate 0.76% among 410,000; also: potency is read from the fitted curve at half-maximal effect
#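 CellTiter-Glo luminescence gave cytotoxicity after 18 hours at 37 degrees C. The cells were HepG2 CAGA-GFP in 1% FBS DMEM, stimulated with 500 pg/mL TGF-beta after compound addition. %Activity was normalised to no-cell wells (complete cell-killing) and DMSO (no toxicity), and curves were fitted and classified.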
# DT40 TDP1 CPT – qHTS for Inhibitors of human tyrosyl-DNA phosphodiesterase 1 (TDP1): qHTS in cells in presence of CPT; chicken DT40 Tdp1-/-;hTDP1 cells + 20 nM CPT, ATP luminescence, 48 h; Potency, µM (doses to about 46.2 µM), inactives show at the highest dose activity change, negative = growth inhibition, most hits filed as inhibitors; hit rate 12% among 420,000; AID 686979, 2013; also: potency is read from the fitted curve at half-maximal effect; % is scaled to controls: 0 for no effect and ±100 for the full control effect; nearly all actives have a fitted effect of over 55% in size
#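 Cell growth measured by CellTiter-Glo luminescence after a minimum 48 h, 37 C compound exposure with 20 nM CPT in Tdp1-knockout DT40 cells stably expressing hTDP1, seeded 400/well; qHTS titration format.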
# IL-1B inflam inh – qHTS for Inhibitors of Inflammasome Signaling: IL-1-beta AlphaLISA Primary Screen; THP-1 LPS/ATP IL-1B secretion, AlphaLISA, 16 h; hits give low values; activity change, % at 57.5 µM; hit rate 4.7% among 360,000; in the data active = activity change below about -50%; inconclusive = mostly about -30% to -49%; also: % is scaled to controls: 0 for no effect and ±100 for the full control effect
#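 THP-1 cells pretreated 1 hr with compounds (up to 57.5 uM final), then stimulated with LPS (250 ng/mL final) plus ATP (1.25 mM final); secreted IL-1B measured by AlphaLISA after 16 hr, decreased signal indicating inhibition.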
# TDP1 inh – qHTS Assay for Inhibitors of Tyrosyl-DNA Phosphodiesterase (TDP1). Tyrosyl-DNA phosphodiesterase 1 (Homo sapiens), Q9NUW8. recombinant TDP1, AlphaScreen DNA substrate cleavage. Potency, µM (titrated, usually from 130 µM), inactives show at the top dose activity change, negative = inhibition, actives largely listed as inhibitors. hit rate 0.28% among 350,000. AID 485290, 2010; also: potency is read from the fitted curve at half-maximal effect; % is scaled to controls: 0 for no effect and ±100 for the full control effect; nearly all actives have a fitted effect of over 40% in size
# Target sequence (Q9NUW8 whole entry, looked up): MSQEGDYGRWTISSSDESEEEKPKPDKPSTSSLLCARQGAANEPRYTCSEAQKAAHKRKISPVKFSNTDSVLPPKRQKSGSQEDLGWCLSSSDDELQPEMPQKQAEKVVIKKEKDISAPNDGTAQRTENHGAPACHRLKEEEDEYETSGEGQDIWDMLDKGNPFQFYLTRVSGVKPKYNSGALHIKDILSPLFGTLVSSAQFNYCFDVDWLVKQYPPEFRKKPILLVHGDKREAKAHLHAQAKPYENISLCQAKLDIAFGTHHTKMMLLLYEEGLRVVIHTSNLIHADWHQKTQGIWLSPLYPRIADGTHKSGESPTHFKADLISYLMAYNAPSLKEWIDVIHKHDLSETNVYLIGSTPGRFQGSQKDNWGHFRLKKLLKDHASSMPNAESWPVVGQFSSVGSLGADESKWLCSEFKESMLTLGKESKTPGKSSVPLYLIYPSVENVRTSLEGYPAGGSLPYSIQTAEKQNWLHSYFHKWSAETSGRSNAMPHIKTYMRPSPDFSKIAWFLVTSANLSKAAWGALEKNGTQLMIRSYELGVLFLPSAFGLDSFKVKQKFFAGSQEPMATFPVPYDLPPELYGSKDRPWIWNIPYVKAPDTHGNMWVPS
#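 Signal: AlphaScreen proximity between streptavidin donor and anti-FITC acceptor beads on intact substrate. Reaction: Tdp1 1 nM, substrate 15 nM final, 5 min RT after 15 min compound preincubation.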
# Numbers without * were called inactive; ? = inconclusive; . = no result given; [ ] = another dose, or the depositor's remark. A selection: hits, their analogues and other compounds. The true share with any hit is near 18%. Unless noted, calls follow the shape of the dose curve; as a rule, active = well fitted curve in the direction sought with a large enough effect; inconclusive = small, poorly fitted or top-dose-only effect, or another doubt; inactive = no such curve, though single readings can be large; an effect the other way counts as inactive or inconclusive.
SMILES,DT40 TDP1 no CPT,TGFb SMAD3 inh,HepG2 tox,DT40 TDP1 CPT,IL-1B inflam inh,TDP1 inh
Cc1cc(C(=O)COC(=O)Cc2n[nH]c(=O)c3ccccc23)c(C)n1CC(F)(F)F,-25%,-4%,9%,-23%,14,1%
CC(C)(C)OC(=O)N1CCC(CC2CC(c3ccccc3)=NO2)(C(=O)O)CC1 (stereo unspecified),-11%,-1%,1%,-3%,54,.
CCC(CO)[n+]1c(C)cc(/C=C2\Sc3ccccc3N2Cc2ccccc2)cc1C (stereo unspecified),2.3µM*,0%,-17%,2.3µM*,-104*,4%
O=C(Nc1ccccc1)Nc1cccc(Cl)c1Cl,?,?,-36%,?,-19,2%
COc1ccc(Cl)cc1NC(=O)NC1CCCCC1,?,7%,-5%,-14%,-9,0%
COc1ccc(C(CNC(=O)COc2ccc(Cl)cc2C)N2CCCCC2)cc1 (stereo unspecified),-23%,2%,2%,?,31,3%
CCC1CN(C(=O)N2CCC(C(=O)NCCc3cc(OC)ccc3OC)CC2)c2ccccc2O1 (stereo unspecified),21µM*,?,-16%,16µM*,.,6%
O=c1c(Cc2ccccc2)c(O)ccn1C1CCCCCCC1,-8%,1%,19%,-22%,-2,-5%
Cc1ccccc1OCC(O)CN(Cc1ccccc1O)C1CCCCC1 (stereo unspecified),13µM*,?,-56%,16µM*,-66*,5%
O=C(NNc1cccc(Cl)n1)Nc1ccccc1F,-26%,17%,-2%,-16%,5,-3%
CCc1cccc2c(C(=O)CSc3nncn3C)c[nH]c12,4%,-3%,-1%,-4%,20,-3%
O=c1[nH]cnc2scc(-c3ccc(-c4ccccc4)cc3)c12,?,1%,-21%,-23%,-68*,-2%
CC(=O)N1C2=CCCC3CCCCC23c2ccccc21 (stereo unspecified),26µM*,-6%,-8%,21µM*,-10,.
CC(=O)N1CCN(c2ccc(NC(=O)COc3ccc(Cl)cc3Cl)cc2)CC1,18µM*,-2%,-16%,23µM*,?,6%
Cc1c(C(=O)N2CCN(c3ccccn3)CC2)sc2ncnc(N3CCOCC3)c12,-18%,-16%,-11%,-16%,-1,1%
O=C(Nc1cccc(Oc2ccccc2)c1)C1Cc2c(-c3ccc4c(c3)OCO4)ccnc2O1 (stereo unspecified),?,10%,2%,?,-4,.
O=C(/C=C/c1cccc(Cl)c1)OCC(=O)c1ccc[nH]1,4%,-1%,3%,1%,12,.
CCn1cc(Cl)c(C(=O)NNC(=O)CCn2ccc([N+](=O)[O-])n2)n1,3%,5%,-1%,0%,-7,4%
CC1COc2ccccc2N1S(=O)(=O)c1ccc(Cl)cc1 (stereo unspecified),23µM*,-18%,9%,-5%,21,0%
O=C1c2ccccc2C(c2nnnn2-c2ccc3c(c2)OCCO3)N1Cc1ccc2c(c1)OCO2 (stereo unspecified),16µM*,.,.,18µM*,0,.
CN(Cc1ccccc1)C(=O)c1ncn(Cc2ccccc2)c1C(=O)N(C)Cc1ccccc1,18µM*,-5%,-13%,?,-3,0%
O=[N+]([O-])c1cccnc1S(=O)(=O)c1ccccc1,0.82µM*,11µM*,3.5µM*,0.92µM*,-97*,.
Cc1ccnc(NC(=O)C2CCN(S(=O)(=O)c3ccc4c(c3)CC(C)N4C(=O)C3CCC3)CC2)c1 (stereo unspecified),?,-28%,-7%,?,-69*,4%
O=C(/C=C/c1ccccc1)CCN1CCCCC1,0.92µM*,11µM*,20µM*,1.2µM*,-90*,.
CCc1ccc(NC(=O)C(C)Sc2ccc(S(=O)(=O)N3CCN(C)CC3)cn2)cc1 (stereo unspecified),?,?,-23%,?,0,-1%[56.1 µM]
SMILES,DT40 TDP1 no CPT,TGFb SMAD3 inh,HepG2 tox,DT40 TDP1 CPT,IL-1B inflam inh,TDP1 inh
FC(F)(F)c1cc(CCN2CCNC[C@H]2Cc2cccc3ccccc23)cc(C(F)(F)F)c1,8.2µM*,?,-104%,8.2µM*,-105*,.
Cc1nc2sc3c(=O)[nH]nnc3c2c(C)c1Br,17%,-10%,17%,-15%,18,.
Cc1cc(C)n(-c2ccc(S(=O)(=O)N3CCCC3)cc2[N+](=O)[O-])n1,4%,-1%,12%,1%,5,1%
CS(=O)(=O)N1CCN(Cc2cc3nc(-c4cccc5[nH]ncc45)nc(N4CCOCC4)c3s2)CC1,.,-29%[92.2 µM],-8%[92.2 µM],.,.,.
CCc1ccc(OCC(=O)N(Cc2ccc(OC)cc2)C2CCS(=O)(=O)C2)cc1 (stereo unspecified),-23%,?,-23%,?,.,12%
CCn1cc(CNC(=O)c2ccc3nc(Cc4ccccc4F)oc3c2)cn1,12µM*,?,-11%,12µM*,?,6%
CCOC(=O)C1CCN(c2c(C(=O)c3ccc(OC)cc3)cnc3ccccc23)CC1,16µM*,-33%,5%,21µM*,.,3%
CCC1CCCCN1S(=O)(=O)c1ccc(NC(=O)c2cc(=O)c3c(C)cc(C)cc3o2)cc1 (stereo unspecified),15µM*,-3%,-39%,-27%,.,-2%
O=C(Nc1cc(Cl)ccc1-n1cncn1)c1cc(S(=O)(=O)N2CCOCC2)ccc1F,-5%,-3%,1%,-28%,-7,1%
CCC(=O)N1CCc2cc(OC)c(OC)cc2C1COc1ccc2c(C)cc(=O)oc2c1 (stereo unspecified),-26%,3%,2%,-4%,.,6%
NC(=O)c1ccc(NC(=O)CSc2nnc(-c3cccnc3)n2Cc2ccco2)cc1,-4%,4%,13%,0%,-2,-20%
